44 sequences from the supplement of paper PMC11417369 can be followed below.

In all, about 25,000 sequences were measured (“ln(normalized median fluorescence intensity)”: median about 6.7, highest 2% from about 10 on). This is one part of a sample in which the highest values are shown more often than they occur.

The test system of this assay is PfHDP1 homeodomain (GST-tagged). Nature of the assay: gcPBM binding intensity (ln(normalized median fluorescence intensity)); higher = stronger DNA binding. The essentials: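 Plasmodium falciparum DNA-binding domains carrying a GST tag were expressed in E. coli and applied for 1 h, at about 25 μg on average, to an Agilent 4 × 180k array. The array held primer-extended double-stranded 36-bp intergenic genomic probes together with negative controls, and binding took place in 1× PBS with 1% milk, 0.2 mg/ml BSA, 0.5% salmon testes DNA and 0.03% Triton X-100. An Alexa488 anti-GST antibody detected bound protein, and the array was scanned at 488 nm. Binding intensity is taken as the highest Masliner-normalised natural-log median intensity across replicate spots of either probe orientation.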
As to “ATAATTATAAAATAAACACACATATATATTTATATG [CACACA_site440]”, the “gcPBM binding intensity (ln)” value was found to be 6.29.
In the case of “TGTTTGCTTATGTGTTAAATATATATATATATATAT [TGCATGCA_negctrl_site218]” it was 9.25; in that of “TATAATAATAATAATAGTACGTATTATTAAAAAACT [XGTACX_site10]”, 6.58.
In the case of “TATATATATATATATATATATATATATATAATATTA [XGTACX_negctrl_site558]”, the “gcPBM binding intensity (ln)” value was found to be 9.37.
With “TAAATTTTTAAATACACACATACACCCATACAGACA [CACACA_site548]”, the “gcPBM binding intensity (ln)” value amounted to 7.18.
As to “TAAATATAAACACAAACACACACATATATATATATA [CACACA_site7978]”, the “gcPBM binding intensity (ln)” value came to 9.27.
For “CTATTTCAATTTAGTGCACACATTTTAATTTATAAG [CACACA_site2040]” the value was 10.9.
For “TATTTGAAAGCCAATTGTACTTTAGTTTTTGAAACA [XGTACX_site5542]” the value was 5.98; for “ACAAGATAATAGAGAAGTACTAATAAACATACACAA [XGTACX_site6617]”, 6.9; for “ATGTCAAATTTTTGTGCACACATATATAGTTATTAT [CACACA_site2242]”, 11.4.
For “ACACAAAAAATAAAAATATATATATATTATATATAT [CACACA_negctrl_site1489]”, the “gcPBM binding intensity (ln)” value was determined as 7.32.
With “TTAAAATTCAAAAAAAAAAATCAGAATATCAGAAAA [CACACA_negctrl_site1361]”, the “gcPBM binding intensity (ln)” value was determined as 5.92.
Regarding “ATATAATATTTATATGCACACTTTTCTATATATAAG [CACACA_site6100]”, the “gcPBM binding intensity (ln)” value is 8.84.
In the case of “TTCTTACACGTTTGCACACTAAAATATATATATATA [CACACA_site434]” it was 10.7.
In the case of “AGGCCTTTTAGTATTTCACACACGTAAATGTGTATA [CACACA_site8284]” it was 6.43; in that of “GTGTACAGTTTTTGCACACATATAAATAAAAAAAAG [CACACA_site3599]”, 10.2; in that of “CTCTTCTATATATAAGCATGCATTCATAATAATTTA [TGCATGCA_site679]”, 7.04.
For “TATATGAAAATGTTCATACACACATAAAAAAAAAAA [CACACA_site3237]” the value was 6.41.
For “TATAAACCCACCTACACACACAACGTAAATGCATTG [CACACA_site2238]”, the “gcPBM binding intensity (ln)” value was 6.96.
For “AATATATCAAAAATGATGACATAAATATATTAATTT [GTGCAC_negctrl_site530]” the value was 6.13.
In the case of “AATTATATATAAAGAAGTACTATTTCAAGGAGTTTT [XGTACX_site3837]” it was 6.34.
In the case of “GTTTTTAGTATTTTTTGTACTTAATACATAGCCTTA [XGTACX_site7318]” it was 6.22; in that of “CTAATCGTGCACAACTGTACATTTGTCAAGGGCAAT [XGTACX_site8662]”, 10.8.
Consider “ATTATGAAATATCGTGCACACACGAATAATATAAGA [CACACA_site1294]”, for which the “gcPBM binding intensity (ln)” value turned out to be 9.49.
For “AATGTATATTATTGCACACATATATAAAATTATGCT [CACACA_site1096]” the value was 10.5.
For the sequence “CATCCACATATATGTACACACATATATATATATATA [CACACA_site2964]”, the “gcPBM binding intensity (ln)” value is 9.46.
In the case of “AATTCTTTATTATATGCACACGTACATATAATATAT [CACACA_site8621]”, the “gcPBM binding intensity (ln)” value was 9.66.
With “AATTAATAAAAAAGGTGTACAGTAAATGCAATAATC [XGTACX_site7956]”, the “gcPBM binding intensity (ln)” value came to 8.08.
For “ATGTGCACATGTAGAAGTACTTTTTCTTAAAATACT [XGTACX_site8341]” the value was 10.9.
As for “CTATATAAAAAAATTGCACACATAAATATATACATA [CACACA_site8325]”, the “gcPBM binding intensity (ln)” value was found to be 9.87.
In the case of “TAAGTAATAGTTTGTGCACACTCAAGTATATCATAT [CACACA_site4035]” it was 11.1; in that of “TTGTATTGTATATGCACACATAGAACACTTTTTTTT [CACACA_site4133]”, 8.44.
“ATAATATAAATACAAACACACAATTGTGTCCACATT [CACACA_site6920]”: the “gcPBM binding intensity (ln)” value turned out to be 6.79.
“GCACAAATATATATATATATATATATATATATATAT [GTGCAC_negctrl_site661]”: the “gcPBM binding intensity (ln)” value is 9.39.
As for “TAAAATAATTTATGCATACACACATATATATATATA [CACACA_site4021]”, the “gcPBM binding intensity (ln)” value came to 9.28.
“TATATATATATATTCACACATAAAAATAAAATAAAA [CACACA_site4774]”: the “gcPBM binding intensity (ln)” value came to 8.8.
Regarding “TTTTTTATTATTATGTGTACGAATATGTGCATATAA [XGTACX_site1364]”, the “gcPBM binding intensity (ln)” value was 9.93.
Turning to “TTTTCTGTATATTGTGTGCACACAATTAACAAAAAA [GTGCAC_site9817]”, the “gcPBM binding intensity (ln)” value was determined as 10.6.
For “TAATTATCACATTGCACACACATTTCCTTTTACATT [CACACA_site3443]”, the “gcPBM binding intensity (ln)” value amounted to 9.61.
In the case of “AAGTTTTCTTAAAATTGTACTTTTCAAAAATAATCT [XGTACX_site277]” it was 5.83.
For “ACCCATTGCTCACGTGCACACATAGAAAAATAATTC [CACACA_site4389]” the value was 10.7; for “TACTTATTTGATTGGGTGCATATATATAGTATGTAT [GTGCAC_site9845]”, 9.2.
For AAAGGTTTGCGTTGTGTGCACAAAATAAATATATAA the value was 10.6; for “TTATATATTTTTTGCACACCAAAAAAGAGAATATTC [CACACA_site2730]”, 10.
